Consider 14 compounds from PubChem BioAssay (NCI).

Common to all, as to assay: NCI-60 one-dose screen, 48 h (100 = growth as untreated, 0 = no growth, -100 = all killed)
Holding throughout (conditions): 10 µM unless noted

The test system of test [1] is HCT-15 colon.
Test [2] concerns HT29 colon.
Test [3] deals with SNB-75 CNS.
Test [4] deals with SNB-19 CNS.
Test [5] concerns U251 CNS.
Test [6] has as its system PC-3 prostate.
Test [7] concerns SK-MEL-5 melanoma.
The subject of test [8] is UACC-62 melanoma.
Test [9] deals with LOX IMVI melanoma.
Test [10] deals with SK-MEL-28 melanoma.

Compounds without any hit were thinned out: in the full panel of roughly 83,000, 20% have a hit.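 The endpoint reported here, percent growth, reads 100 for growth as untreated, 0 for no net growth and -100 for all cells dead.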 Unmarked numbers belong to inactive results. Calls of active or inactive are those of the source. Rule for the calls: active = growth percent below 10; inactive = the rest.

`CC1CCCN(CCCCOc2ccc(-c3ccc(C#N)cc3)cc2)C1` (stereo not given): the growth in test [1] is 56.4%; in [2] it was 14.6%; in test [3], 90.3%; in test [4], 95.3%; in test [5] it was 71.7%; in test [6], 75.4%. Also, the growth in test [7] is 46.2%; in test [8] it was 89.8%; in test [9] it was 83.9%; in test [10], 100%.

For the compound `CCOC(=O)C1=C(C(=O)OCC)N(c2cc(OC)c(OC)c(OC)c2)C(N)=C(C#N)C1c1cc(=O)[nH]c2ccccc12` (stereo not given), the growth in test [1] is 106%; in [2], 112%; in test [3] it was 83%; in test [4], 98.4%; in test [5] it was 98.7%; in [6], 123%. Further, the growth in test [7] is 95.9%; in test [8], 88.6%; in [9] it was 93.7%; in [10] it was 114%.

As to `N#Cc1ccc(-c2ccc(-c3cccs3)o2)cc1F`, the growth in test [1] is 79.7%; in test [2], 84.5%; in test [3], 44.9%; in [4] it was 110%; in [5], 67.2%; in test [6] it was 87.5%. The growth in test [7] was 84.4%; in [8], 81.6%; in test [9], 80.2%; in test [10], 91.9%.

Regarding `CC(=O)NC1C(O[C@H]2C[C@H]3[C@@H]4CC=C5C[C@@H](O)CC[C@]5(C)[C@H]4CC[C@]3(C)[C@H]2[C@H](C)C(=O)CCC(C)C)OCC(O)C1O` (stereo not given in full), the growth in test [1] was 30.5%; in test [2], 36.8%; in [3] it was 37.8%; in test [4], 57.5%; in test [5], 28%; in test [6] it was 26.5%. The growth in test [7] was 24.8%; in [8], -20.3% (active); in test [9] it was 27.2%; in test [10], -14.3% (active).

Turning to `CN1CCCN(CCNc2nccc(-c3c(-c4cccc(O)c4)nc4sccn34)n2)S1(=O)=O`, the growth in [1] is 33.7%; in [2], 38.7%; in test [3] it was 12.9%; in [4], 99.4%; in test [5], 56.6%; in [6] it was 30.3%. Besides, the growth was 37.7% in test [7], -12.6% (active) in [8], 14.2% in [9] and 18.1% in [10].

`COc1cc(NCCC2CCCCN2)c2ncccc2c1OC` (stereo not given): the growth in [1] was 86.1%; in test [2] it was 73.7%; in [3], 156%; in test [4], 91.8%; in [5] it was 33.5%; in test [6] it was 68.2%. The growth in test [7] was 77.8%; in test [8] it was 81.1%; in [9], 15%; in test [10] it was 107%.

Regarding `COc1ccc(-c2ccc(-c3ccc(C(=N)N)s3)s2)cc1`, the growth was -73.7% (active) in test [1]; -81.9% (active) in test [2]; -84.2% (active) in test [3]; -61.9% (active) in [4]; -70.3% (active) in [5]; -92.8% (active) in [6]. Further, the growth was -97.8% (active) in test [7], -91% (active) in test [8], -74.7% (active) in test [9] and -75.5% (active) in test [10].

On to `Nc1ccc(C2=NNC(=O)Cc3cc4c(cc32)OCCO4)cc1Cl`, for which the growth in test [1] is 28.9%; in test [2] it was 9.09% (active); in [3], -1.14% (active); in [4] it was 57.5%; in test [5], 39.1%; in test [6], 53%. The growth in [7] is 29.8%; in test [8], 38%; in [9] it was 39%; in [10] it was 56.4%.

Take `C=C(COC(C)=O)[C@H]1CC/C(C)=C/CC/C(C)=C/CC[C@@]2(C)O[C@H]2C1`: the growth in test [1] was 96%; in test [2] it was 108%; in test [3] it was 109%; in test [4], 106%; in test [5], 98.3%; in [6], 129%. Moreover, the growth in test [7] is 108%; in [8], 99.6%; in test [9], 94.6%; in [10], 104%.

As to `Cc1ccccc1NC(=O)c1sc2nc3c(cc2c1N)C(=O)CCC3`, the growth in test [1] is 32.8%; in [2], 21.1%; in [3], 13.1%; in test [4], 46.1%; in test [5], 49%; in test [6], 30.3%. Also, the growth in test [7] was 18.6%; in test [8] it was 36.9%; in test [9], 47.4%; in test [10] it was 52.8%.

As for `Cc1csc(N/N=C/c2ccncc2)n1`, the growth in test [1] was 103%; in test [2], 87.4%; in test [3] it was 105%; in [4], 100%; in [5], 83.5%; in test [6], 111%. For the same compound, the growth is 100% in test [7], 93.2% in test [8], 100% in [9] and 110% in [10].

With `O=C(/C=C/c1ccccc1)c1c[nH]c2ccccc2c1=O`, the growth in test [1] is 4.67% (active); in test [2], 8.44% (active); in test [3], -15.6% (active); in [4], 16.3%; in [5], 11.6%; in test [6], 26.7%. Besides, the growth in [7] was 43.4%; in test [8] it was 29.2%; in [9], -32.6% (active); in test [10], 66.4%.

For the compound `O=C(Cc1ccc([N+](=O)[O-])cc1)Oc1ccccc1`, the growth in test [1] was 104%; in test [2] it was 104%; in [3], 102%; in test [4], 103%; in test [5], 107%; in test [6], 93.1%. Further, the growth in test [7] was 105%; in test [8] it was 101%; in test [9], 107%; in test [10], 112%.

`O=C(/C=C/c1cn(-c2ccccc2)nc1-c1ccccc1)OCc1cn(-c2cccc([N+](=O)[O-])c2)nn1`: the growth was 95.2% in test [1]; 86.3% in test [2]; 74.3% in test [3]; 87.8% in test [4]; 78.3% in test [5]; 67.4% in [6]. For the same compound, the growth is 100% in [7], 73.5% in test [8], 90.1% in test [9] and 92.1% in [10].
